Screens as filed in PubChem.
Wnt act – Wnt/beta-catenin pathway activators, primary screen, cell-based, plate reader, single point. 1.2% of 300,000 active. Wnt/beta-catenin reporter cell assay, activator. activation, % at 9.35 µM; in the data active = activation above about 30%, passing the limit was not always enough; inconclusive = no clear call, values can overlap the other calls
esBAF inh – Bmi1 luciferase reporter increase in mESCs, primary screen, esBAF inhibitor project, mouse ES cells, Bmi1 luciferase knock-in, single point | 2% of 350,000 active | reporter increase, % at 12.5 µM | AID 602393, 2012 | 24 h; 100% = twice the neutral-well signal; in the data active = activation above about 40%; inconclusive = no clear call, values can overlap the other calls;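 also: a rise in the Bmi1 reporter signal indicates esBAF inhibition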
Vif imaging – HIV Vif self-association inhibitors, primary screen, imaging, HEK293T, single point; HEK293T cells, Vif self-association by quenched fluorescence, 24 h; inhibition, % at 7.49 µM; 0.35% of 340,000 active; AID 602346, 2012; in the data active = inhibition above about 50%, passing the limit was not always enough; inconclusive = no clear call, values can overlap the other calls; inactive = below about 31%
MITF act – activators of MITF-driven TRPM1 promoter reporter, primary screen, cell-based, SK-MEL-5, luciferase, single point; 0.75% of 300,000 active; SK-MEL-5 TRPM1-promoter luciferase, 24 h; % of positive control, neutral wells = 0; activation, % at 12.5 µM; AID 588334, 2011;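 active = mean activation of at least 80% with every replicate also reaching 80%; inconclusive = mean reaches 80% but some replicate falls short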
Glyco luc inh – increase of ERlucT glycosylation luciferase signal, primary screen, N-linked glycosylation inhibitor project, D54 ERlucT cells, luminescence, set 2; D54 ERlucT glycosylation luciferase reporter, 24 h; percent of 100 nM tunicamycin response; reporter increase, % at 12.5 µM; 0.23% of 360,000 active;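 active = mean luciferase reporter signal, scaled so untreated is 0 and the glycosylation-blocking control 100, at or above a set limit in every replicate; inconclusive = mean reaches the limit but not every replicate does; inactive = mean below the limit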;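 also: luciferase carries N-glycosylation sites so blocking glycosylation raises the light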
PvdQ inh – P. aeruginosa PvdQ acylase inhibitors, primary screen, biochemical, fluorescence, plate reader and imaging, single point; PvdQ acylase [Pseudomonas aeruginosa LESB58]; purified PvdQ acylase; inhibition, % at 10 µM; 0.063% of 340,000 active; in the data active = inhibition above about 30%, passing the limit was not always enough; inconclusive = no clear call, values can overlap the other calls
esBAF Ring1 qPCR – Ring1 mRNA increase in mouse ESCs, confirmation, esBAF inhibitor project, cell-based, mouse ESC, RT-qPCR, cherry-pick; mouse ESC E14, Ring1 mRNA RT-qPCR fold change; shares compounds with esBAF inh; AID 743176, 2013; 550 tested, under 10 active; fold change at 33 µM;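 active = Ring1 gene expression raised more than 2-fold over untreated cells in both replicates at either tested dose; inconclusive = only one replicate above 2-fold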;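 also: Ring1 transcript normalised to actin housekeeping signal by TaqMan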
Fgf4 repress – Fgf4 mRNA decrease in mouse ESCs, confirmation, esBAF inhibitor project, cell-based, mouse ESC, RT-qPCR, cherry-pick; shares compounds with esBAF inh; mouse ESC E14, Fgf4 mRNA qPCR fold change; stronger effect = lower value; Fgf4 expression fold change at 33 µM; 4% of 550 active;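 active = Fgf4 expression under 0.8 fold of control in both repeat measurements at one or both tested doses; inconclusive = under 0.8 fold in just a single repeat measurement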;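 also: Fgf4 transcript normalised to actin in duplex TaqMan qPCR; cells exposed to compound for 24 h before lysis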
Bmi1 derepress – esBAF inhibition via Bmi1 de-repression, confirmation, cell-based, RT-qPCR, mouse ESC, single point, cherry-pick. shares compounds with esBAF inh. mouse ESE14 ES cells, Bmi1 mRNA qPCR fold; stronger effect = higher value. fold change at 33 µM. 550 tested, under 10 active. AID 743180, 2013;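 active = Bmi1 expression fold change above 6 at either tested concentration, seen in replicate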
A549 cytotox – A549 cell cytotoxicity, cytotoxicity control, plate reader, single point, cherry-pick; shares compounds with esBAF inh; cell viability change % (negative = cytotoxic), % at 25 µM, hits read low; 550 tested, under 10 active; call rule not given here
HepG2 cytotox SP – HepG2 cell cytotoxicity, cytotoxicity control, plate reader, single point, cherry-pick. 4% of 550 active. stronger effect = lower value. activity change, negative = inhibition, % at 25 µM. shares compounds with esBAF inh; in the data active = activity change below about -50%
HEK293 cytotox SP – HEK293 cell cytotoxicity, cytotoxicity control, plate reader, single point, cherry-pick | 3% of 550 active | shares compounds with esBAF inh | activity change, negative = inhibition, % at 25 µM, hits read low; in the data active = activity change below about -38%, passing the limit was not always enough
Large screens that a line does not name were inactive (follow-up assays come after a bar, where shown). This is a sample that favours compounds with a hit; in the whole collection about 2.9% have one here.

CN(C)c1ccc(CN(C(=O)c2cc3ccccc3oc2=O)C2CCS(=O)(=O)C2)cc1 (stereo not given)	esBAF inh 70 | esBAF Ring1 qPCR inactive | Fgf4 repress inactive | Bmi1 derepress inactive | A549 cytotox inactive | HepG2 cytotox SP inactive | HEK293 cytotox SP inactive
COC(=O)c1ccc2[nH]c(C3(O)CCCCC3)c(C)c2c1	Wnt act inconclusive, esBAF inh 72.3, MITF act 83.5 | esBAF Ring1 qPCR inactive | Fgf4 repress inactive | Bmi1 derepress inactive | A549 cytotox inactive | HepG2 cytotox SP -55.7 | HEK293 cytotox SP inactive
COc1ccc(OC)c(/C(O)=C/C(=O)C(=O)Nc2cc(C)cc(C)c2)c1	none (no result: esBAF inh)
CN(C)c1ccc(-c2csc(C(O)c3ccccc3)n2)cc1 (stereo not given)	esBAF inh 61.2 (no result: MITF act, PvdQ inh) | esBAF Ring1 qPCR inactive | Fgf4 repress inconclusive | Bmi1 derepress inactive | A549 cytotox inactive | HepG2 cytotox SP inactive | HEK293 cytotox SP inactive
CC(=O)N1[C@@H]2c3ccc(-c4ccccc4)c(=O)n3C[C@H]1[C@H](CO)[C@H]2C(=O)N1CCCCC1	none (no result: Wnt act, Vif imaging, MITF act, Glyco luc inh, PvdQ inh)
c1ccc2nc3c(ccc4ccccc43)cc2c1	esBAF inh 70 | esBAF Ring1 qPCR inactive | Fgf4 repress inactive | Bmi1 derepress inactive | A549 cytotox inactive | HepG2 cytotox SP inactive | HEK293 cytotox SP inactive
CC(C)c1ccc(CNc2ncccn2)cc1	esBAF inh 54.9 (no result: MITF act) | esBAF Ring1 qPCR inactive | Fgf4 repress inactive | Bmi1 derepress inactive | A549 cytotox inactive | HepG2 cytotox SP inactive | HEK293 cytotox SP inactive
Cc1cc(C(=O)Nc2sc(C)c(-c3ccc(F)cc3)c2C(N)=O)no1	esBAF inh 78 (no result: Wnt act) | esBAF Ring1 qPCR inactive | Fgf4 repress inactive | Bmi1 derepress inactive | A549 cytotox inactive | HepG2 cytotox SP inactive | HEK293 cytotox SP inactive
Nc1n[nH]c(N)c1N=Nc1ccc(Cl)cc1	esBAF inh 53 | esBAF Ring1 qPCR inactive | Fgf4 repress inactive | Bmi1 derepress inactive | A549 cytotox inactive | HepG2 cytotox SP inactive | HEK293 cytotox SP inactive
Cc1nc(-c2ccc(Cl)cc2)sc1C1(C)CC(c2cccnc2)=NO1 (stereo not given)	esBAF inh 77 | esBAF Ring1 qPCR inactive | Fgf4 repress inactive | Bmi1 derepress inactive | A549 cytotox inactive | HepG2 cytotox SP inactive | HEK293 cytotox SP inactive
COc1cccc(NC(=O)c2ccccc2Br)c1	esBAF inh 57 (no result: MITF act) | esBAF Ring1 qPCR inactive | Fgf4 repress inactive | Bmi1 derepress inactive | A549 cytotox inactive | HepG2 cytotox SP inactive | HEK293 cytotox SP inactive
C[C@@H]1CCCCO[C@@H](CN(C)S(C)(=O)=O)[C@@H](C)CN([C@@H](C)CO)C(=O)c2cc(NS(C)(=O)=O)ccc2O1	none (no result: Wnt act, Vif imaging, MITF act, Glyco luc inh, PvdQ inh)
CC(C)C(=O)N1CCN(c2nc3ccc(Cl)cc3s2)CC1	esBAF inh 80.4 | esBAF Ring1 qPCR inactive | Fgf4 repress inactive | Bmi1 derepress inactive | A549 cytotox inactive | HepG2 cytotox SP inactive | HEK293 cytotox SP inactive
COc1ccc(Cl)c(-c2cc(C(=O)Nc3ccccc3)[nH]n2)c1	esBAF inh 97 (no result: MITF act, PvdQ inh) | esBAF Ring1 qPCR inactive | Fgf4 repress inconclusive | Bmi1 derepress inactive | A549 cytotox inactive | HepG2 cytotox SP inactive | HEK293 cytotox SP inactive
COc1ccc2cc3cc(C(=O)NCc4ccco4)oc3nc2c1	none (no result: esBAF inh)
O=C(c1cccc(F)c1)N1CCC2(CC1)NCCc1[nH]cnc12	none
COc1ccc(-c2cc(C(=O)Nc3ccc(NC(C)=O)cc3)[nH]n2)c(C)c1	esBAF inh 61 (no result: MITF act, PvdQ inh) | esBAF Ring1 qPCR inactive | Fgf4 repress inactive | Bmi1 derepress inactive | A549 cytotox inactive | HepG2 cytotox SP inactive | HEK293 cytotox SP inactive
CCCNC(=O)N(C)C[C@@H]1Oc2ncc(C#CCc3ccccc3)cc2C(=O)N([C@@H](C)CO)C[C@@H]1C	none (no result: Wnt act, Vif imaging, MITF act, Glyco luc inh, PvdQ inh)
COc1cccc(NC(=O)c2ccccc2-c2ccccc2C(=O)O)c1	none (no result: MITF act)
COc1cc(Cl)c(C)cc1NC(=O)c1cccc(OC)c1OC	esBAF inh 57 | esBAF Ring1 qPCR inactive | Fgf4 repress inactive | Bmi1 derepress inactive | A549 cytotox inactive | HepG2 cytotox SP inactive | HEK293 cytotox SP inactive
Cc1cccc(NC(=O)c2ccccn2)c1C	Wnt act 36, esBAF inh 63 (no result: Vif imaging) | esBAF Ring1 qPCR inactive | Fgf4 repress inactive | Bmi1 derepress inactive | A549 cytotox inactive | HepG2 cytotox SP inactive | HEK293 cytotox SP inactive
C[C@@H](NC(=O)C[C@H]1C[C@H]2c3cc(NC(=O)C4CCOCC4)ccc3O[C@H]2[C@H](CO)O1)c1ccccc1	none (no result: Wnt act, Vif imaging, MITF act, Glyco luc inh, PvdQ inh)
CSc1ccccc1NC(=O)c1ccc(N2CCCC2=O)cc1	esBAF inh 73 | esBAF Ring1 qPCR inactive | Fgf4 repress inactive | Bmi1 derepress inactive | A549 cytotox inactive | HepG2 cytotox SP inactive | HEK293 cytotox SP inactive
C[C@H](CO)N1C[C@H](C)[C@@H](CN(C)C)Oc2cc(-c3ccc(F)cc3)ccc2S1(=O)=O	none (no result: Wnt act, Vif imaging, MITF act, Glyco luc inh, PvdQ inh)
Cc1ccc(C(=O)Cc2ccccc2)c(O)c1	esBAF inh 61.9 | esBAF Ring1 qPCR inactive | Fgf4 repress inactive | Bmi1 derepress inactive | A549 cytotox inactive | HepG2 cytotox SP inactive | HEK293 cytotox SP inactive
Cc1nn(Cc2c(F)c(F)c(F)c(F)c2F)c(C)c1NC(=O)c1ccc(COc2cc(Cl)ccc2Cl)cc1	esBAF inh 47 | esBAF Ring1 qPCR inactive | Fgf4 repress inactive | Bmi1 derepress inactive | A549 cytotox inactive | HepG2 cytotox SP inactive | HEK293 cytotox SP inactive
